Most compounds without a hit are left out; they make up all but 0.49% or so of the library.
BCR signal inh: inhibitors of chronic active B-cell receptor signaling; ABC-DLBCL IkBa-CBG/CBR reporter, luminescence ratio, 4 h; Potency, µM (titrated, usually from 46.1 µM), usual class: inhibitors; 0.05% of 340,000 active; AID 493014; active = well fitted inhibition curve with a large enough effect in the signal ratio, with a control signal flat, not every such curve was filed as active; inconclusive = small, poorly fitted or top-dose-only effect, or effect the other way, or a change in a side signal; the % refers to the signal ratio
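Compounds up to 46 uM were incubated four hours with TMD8 cells whose green CBG68 luciferase is fused to IkappaBalpha; red CBR luminescence normalised the signal, and concentration-effect curves were fitted to fusion, red and ratio data.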
Tb PFK inh-1: blocks T. brucei phosphofructokinase; O15648; 0.17% of 330,000 active; T. brucei PFK, ADP-Glo luminescence; Potency, µM (top dose mostly 57.5 µM), hits mostly inhibitors; also: nearly all actives have a fitted effect of over 60% in size
Target sequence (O15648 whole entry, looked up): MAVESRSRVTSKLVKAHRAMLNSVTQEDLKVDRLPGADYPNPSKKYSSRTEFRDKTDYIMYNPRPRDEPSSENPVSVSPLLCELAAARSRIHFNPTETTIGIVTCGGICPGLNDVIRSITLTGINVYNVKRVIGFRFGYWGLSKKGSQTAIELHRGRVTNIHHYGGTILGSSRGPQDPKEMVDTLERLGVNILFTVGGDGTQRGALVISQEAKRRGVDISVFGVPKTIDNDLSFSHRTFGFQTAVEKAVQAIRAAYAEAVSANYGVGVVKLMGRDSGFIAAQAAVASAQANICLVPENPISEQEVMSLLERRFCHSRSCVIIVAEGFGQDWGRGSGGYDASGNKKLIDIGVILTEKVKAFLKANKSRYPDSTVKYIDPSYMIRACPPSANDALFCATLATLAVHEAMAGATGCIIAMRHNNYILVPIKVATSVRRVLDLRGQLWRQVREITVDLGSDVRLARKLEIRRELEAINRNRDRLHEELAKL
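ADP-Glo luminescence quantified ADP after 45 min at room temperature, with 1.25 nM T. brucei PFK, 0.1 mM ATP and 0.5 mM fructose-6-phosphate in pH 8.0 TEA buffer. qHTS titrations up to 57 µM; curves classified by quality.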
TCR activator: activators of T cell receptors; primary human leukocytes, anti-CD3, IL-2 HTRF, 48 h; Potency, µM (series often up to 9.22 µM), usual class: activators; 330,000 tested, under 10 active; AID 504894
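Primary human leukocytes were stimulated with a-CD3 beads plus compounds for 48 hr without co-stimulation; secreted IL-2 was quantified by HTRF using a-IL-2-K (europium cryptate) and a-IL-2-d2, excited at 320nm with acceptor emission read at 665nm.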
ASM inhibitor: inhibitors of human secretory acid sphingomyelinase | P17405 | placental ASM, HMU-PC fluorogenic substrate, 60 min | Potency, µM (highest dose often 57.5 µM), hits mostly inhibitors | 0.006% of 340,000 active
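Fluorescence read-out (Ex 386 nm, Em 447 nm) after stopping the reaction at pH 10. Enzyme: ASM from human placenta; substrate HMU-PC0, 9 uM final; 60 min, 37 °C. Compound preincubation 10 min, ambient temperature.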
CCT modulator: changes cytosolic chaperonin activity. purified chaperonin ATPase assay, HTRF ADP detection, 30 min. activity change, % (concentration not given with the values), hits read low. 0.3% of 360,000 active. AID 651819; in the data active = activity change below about -30%
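First, chaperonin was dispensed at 40 nM or 20 nM final depending on batch activity. Next, compounds were pinned at 76 uM and ATP added at 10 uM. After 30 min at 37 °C, ADP detection reagents ran 30 min at ambient temperature.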
Tb PFK KinaseGlo: inhibits T. brucei PFK measured by ATP depletion | shares compounds with Tb PFK inh-1 | Tb PFK enzyme, ATP depletion, Kinase-Glo Plus luminescence | Potency, µM (titrated, usually from 57.5 µM) | 47% of 1,100 active; calls by dose curve; also: nearly all actives have a fitted effect of over 60% in size
Tb PFK inh-2: validation of T. brucei phosphofructokinase inhibitors; shares compounds with Tb PFK inh-1; AID 504637; Potency, µM (doses to about 57.5 µM), hits mostly inhibitors; purified T. brucei PFK, ADP-Glo luminescence, 45 min; 41% of 1,100 active; also: nearly all actives have a fitted effect of over 60% in size
A number is an active result; i = inactive; ? = inconclusive; nt = no result shown. Unless noted, calls follow the shape of the dose curve; as a rule, active = well fitted curve in the direction sought with a large enough effect; inconclusive = small, poorly fitted or top-dose-only effect, or another doubt; inactive = no such curve, though single readings can be large; an effect the other way counts as inactive or inconclusive.

SMILES | BCR signal inh | Tb PFK inh-1 | TCR activator | ASM inhibitor | CCT modulator | Tb PFK KinaseGlo | Tb PFK inh-2
Cc1ccc(C(=O)Nc2nnc(CC(=O)N/N=C/c3ccc(O)c(O)c3)s2)cc1 | i | ? | i | i | i | i | i
O=C(CCc1ccccc1)N1Cc2cc(N3CCCCC3)ccc2-n2nncc2C1 | nt | nt | nt | nt | i | nt | nt
O=c1oc2ccccc2c(O)c1[C@H]1c2ccc(O)cc2Oc2c1c(=O)oc1ccccc21 | ? | ? | i | i | i | i | ?
Nc1cnn(-c2ccccc2)c(=O)c1Cl | i | i | nt | i | i | nt | nt
Cc1nc(SCC(=O)c2ccc(F)cc2)n[nH]1 | ? | 21.3µM | i | i | i | ? | ?
C=CCn1c(=O)[nH]c2cc(C(=O)N3CCN(c4ccc(C(C)=O)cc4)CC3)ccc2c1=O | ? | ? | i | i | i | ? | ?
Cc1ccc(NC(=O)Cn2sc3nc(C)cc(C)c3c2=O)c(Cl)c1 | i | 10.7µM | i | i | i | ? | 6.01µM
O=c1[nH]c2ccccc2n1C1CCN(C(c2cc3ccccc3o2)c2nnnn2Cc2ccccc2)CC1 (stereo not drawn) | nt | nt | nt | nt | i | nt | nt
O=C(Nc1ccc2c(c1)OCCO2)c1cccn(Cc2cccc([N+](=O)[O-])c2)c1=O | i | nt | nt | nt | nt | nt | nt
COc1ccc(C[C@H]2CN3C(=NC[C@@H]3C(C)C)N2CCNC(=O)c2ccc(C)c(Br)c2)cc1 | ? | i | i | i | i | nt | nt
O=C(NNC(=O)c1ccccc1O)c1cc2ccccc2o1 | ? | ? | i | i | i | i | ?
Cc1cc(C)c2c(=O)n(CC(=O)Nc3cccc(F)c3)sc2n1 | ? | 7.57µM | i | i | i | ? | 4.78µM
Cc1ccc(-n2c(/C=C/c3ccc(Br)s3)nc3ccccc3c2=O)cc1C | i | nt | nt | nt | nt | nt | nt
CN1CCc2cccc3c2[C@@H]1Cc1ccc(O)c(O)c1-3 | ? | 4.26µM | i | i | i | 1.69µM | 6.01µM
Cc1ccc(C(=O)Nc2ccccc2)cc1S(=O)(=O)N1CCCC1 | i | nt | nt | nt | nt | nt | nt
CCOC(=O)c1c(NC(=O)COC(=O)c2ccc(NC(=O)CC#N)cc2)sc(C(=O)NC)c1C | i | 0.849µM | i | i | i | 6.01µM | 6.75µM
COc1cc(-c2cc(=O)c3c(O)c(OC)c(OC)c(O)c3o2)ccc1O | i | ? | i | i | i | 6.01µM | 9.53µM
CCN(CC)C(=O)c1ccc(NC(=O)CSc2nnnn2-c2cc(OC)ccc2OC)cc1 | i | i | i | i | i | nt | nt
O=C(NCCN1CCOCC1)c1ccc(Cl)nc1Cl | i | i | i | i | i | nt | nt
Cc1ccc(-n2c(=O)[nH]c3ccccc3c2=O)cc1[N+](=O)[O-] | nt | nt | nt | nt | i | nt | nt
O=C(NCCN1CCOCC1)c1ccc(CSc2nc3ccncc3n2Cc2ccc(F)cc2)cc1 | i | ? | i | i | i | ? | ?
Cc1cc(C)c2c(=O)n(CC(=O)NCCCN3CCOCC3)sc2n1 | ? | 8.49µM | i | i | i | ? | 10.7µM
Cc1c(-c2ccc(Cl)cc2)oc(=O)c2c(N)n(-c3ccccc3)nc12 | i | ? | i | i | i | ? | ?
O=Cc1cccc(OC(=O)/C=C/c2ccco2)c1 | ? | 23.9µM | i | i | i | 6.75µM | 12µM
Cc1cc(NS(=O)(=O)c2ccc(NC(=O)Cc3ccc([N+](=O)[O-])cc3)cc2)no1 | i | 2.39µM | i | i | i | 0.849µM | 1.51µM
SMILES | BCR signal inh | Tb PFK inh-1 | TCR activator | ASM inhibitor | CCT modulator | Tb PFK KinaseGlo | Tb PFK inh-2
COC(=O)\C(C(C)=O)=C(/C=C/C=C/C=C/N(C)C)N(C)C | i | ? | i | i | i | ? | ?
O=C(COc1ccccc1[N+](=O)[O-])Nc1cccc(S(=O)(=O)NC2=NCCCCC2)c1 | ? | ? | i | i | i | ? | ?
CS(=O)(=O)NNC(=O)c1cc2cc3ccccc3nc2s1 | ? | ? | i | i | i | i | i
O=C1CC(=O)N(Cc2ccco2)C(=S)N1 | i | 21.3µM | i | i | i | 23.9µM | ?
CCOC(=O)N(C)OC(=O)Nc1ccc(Cl)c(Cl)c1 | ? | 1.51µM | i | i | i | 23.9µM | ?
COc1ccc(NC(=O)CNc2cccc(C#N)c2)cc1Cl | ? | ? | i | i | i | ? | ?
COc1ccc(C)cc1-n1nnnc1SCC(=O)NC(=O)NCc1ccco1 | i | 10.7µM | i | i | i | i | i
CC(=O)Nc1ccc(S(=O)(=O)NC(CSc2ccc(C(=O)O)cc2[N+](=O)[O-])C(=O)O)cc1 (stereo not drawn) | i | ? | i | i | i | i | ?
COc1c(OP2(=S)OCC(C)(C)CO2)cnn(C2CCCCC2)c1=O | nt | nt | nt | nt | i | nt | nt
Cc1noc(NS(=O)(=O)c2ccc(NC(=O)COc3ccc(C#N)cc3)cc2)c1C | i | 13.5µM | i | i | i | 6.75µM | 21.3µM
CCN1CCN(c2ccc(NC(C)=O)cc2Cl)CC1 | i | i | i | i | i | nt | nt
Nc1[nH]n(-c2ccccc2)c(=O)c1N=Nc1ccc2ncsc2c1 | ? | i | i | i | i | nt | nt
CNc1cccccc1=S | i | 12µM | i | i | i | ? | ?
O=C(Nc1ccc2nc(-c3cccs3)c(-c3cccs3)nc2c1)NC1CC1 | ? | i | i | i | i | nt | nt
Cc1ccc(N/C=C(\C2OC(=O)c3ccccc32)[N+](=O)[O-])c(C)c1 (stereo not drawn) | i | ? | i | i | i | i | i
O=C(CCC1CCCC1)c1c(O)c2ccccc2oc1=O | ? | i | i | i | i | nt | nt
O=C(Cn1c(=O)oc2ccccc21)N1CCN(c2ccc(N3CCOCC3)nn2)CC1 | ? | i | i | i | i | nt | nt
CCOC(=O)CC(SP1(=S)OCC2(CC=CCC2)CO1)C(=O)OCC (stereo not drawn) | nt | nt | i | i | i | nt | nt
C[C@H](CO)N1C[C@H](C)[C@@H](CN(C)C(=O)Oc2ccc3ccccc3c2)OCc2cn(nn2)CCCC1=O | nt | nt | nt | nt | i | nt | nt
Cc1ccccc1-n1sc2cc(F)ccc2c1=O | ? | 2.69µM | i | i | i | ? | 10.7µM
CC(C)(C)n1nnnc1C(c1ccnc2ccccc12)N1CCC2(CC1)C(=O)NCN2c1ccccc1 (stereo not drawn) | nt | nt | nt | nt | i | nt | nt
CCN(CC)c1ccc(/C=C2\C(=O)NC(=O)N(Cc3ccco3)C2=O)cc1 | i | i | i | i | i | nt | nt
CCN(CC)c1ccc(/C=N/NC(=O)c2ccoc2C)c(O)c1 | ? | i | i | i | i | nt | nt
COc1ccccc1N1CCN(C(=O)C(C)CS(=O)(=O)c2ccc3c(c2)NC(=O)CS3)CC1 (stereo not drawn) | i | 23.9µM | i | i | i | 6.01µM | ?
Cc1cc([N+](=O)[O-])ccc1N | ? | i | i | i | i | nt | nt
COc1ccc(S(=O)(=O)Nc2ccccc2OC)cc1N=Nc1c(O)[nH]c(=S)[nH]c1=O | ? | i | i | i | i | nt | nt
Cc1nccc(-c2cc(-c3ccc(Cl)cc3Cl)no2)n1 | ? | i | i | i | i | nt | nt
O=S(=O)(c1cccc(C(F)(F)F)c1)N1Cc2ccccc2-n2nncc2C1 | nt | nt | nt | nt | i | nt | nt
COc1ccc(OCC(=O)N2CCN(Cc3c[nH]c4ccccc34)CC2)cc1 | i | i | i | i | i | nt | nt

Screening data deposited in PubChem BioAssay by National Center for Advancing Translational Sciences (NCATS).
